Reference: PubChem BioAssay (EPA / NIEHS)
Activity calls are given as the source filed them. How the source made its calls: active means hit-call score of the fitted dose curve at least 0.9, where 1 is the maximum; inactive means score below 0.9.

How the values were obtained:
[1] = target: Transcription factor E2F1 (Homo sapiens) (UniProt Q01094); assay: ATG_E2F_CIS: Attagene CIS-FACTORIAL HepG2 Assay for human E2F Transcription Factor 1 (AID 2282935); details: HepG2 Attagene cis-reporter, E2F reporter RNA transcripts; actives raise or lower the signal
Procedure, shortened: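 Transient MRTU transfection of HepG2; 24 h compound exposure; RNA → oligo(dT) RT → PCR → FAM label → HpaI cut → CE fluorescence. Gain/loss of signal fit against DMSO.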

[2] = ATG_E_Box_CIS: Attagene CIS-FACTORIAL HepG2 Assay for human Enhancer Box (E-box) (AID 2282936); details: HepG2 E-box cis-reporter transcription, actives raise or lower the signal
Procedure, shortened: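 Transiently transfected HepG2, endogenous TF-driven reporters, 24 h dosing. Readout: RT-PCR plus capillary electrophoresis of fluorescent reporter fragments. Gain or loss of signal fitted bidirectionally against DMSO baseline.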

[3] = ATG_M_61_CIS: Attagene CIS-FACTORIAL HepG2 Assay for M61 Transcription Factor (Internal Marker) (AID 2282937); details: HepG2 Attagene CIS-FACTORIAL M61 internal marker reporter; actives raise or lower the signal
Procedure, shortened: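 Human liver HepG2, transient MRTU transfection (cis promoter elements), 24 h compound. Total RNA → oligo(dT) RT → PCR → FAM label → HpaI → CE. Internal background marker; bidirectional fitting, DMSO = baseline.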

[4] = ATG_EGR_CIS: Attagene CIS-FACTORIAL HepG2 Assay for human Early Growth Response 1 (EGR1) (AID 2282938); details: HepG2 Attagene CIS-FACTORIAL EGR reporter mRNA; actives raise or lower the signal
Procedure, shortened: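 Transient transfection of human HepG2 with multiple cis-regulated reporter units, chemical exposure 24 h, total RNA isolated. Reverse transcription, PCR, fluorescent labelling and capillary electrophoresis quantify reporter transcripts; activity fitted bidirectionally against DMSO.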

[5] = ATG_M_19_CIS: Attagene CIS-FACTORIAL HepG2 Assay for M19 Transcription Factor (Internal Marker) (AID 2282939); details: HepG2 Attagene CIS-FACTORIAL M19 internal marker reporter; actives raise or lower the signal
Procedure, shortened: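 HepG2, MRTU transient transfection, 24 h dosing. Total RNA → RT-PCR → 6-FAM primer extension → HpaI digest → CE fluorescence. Bidirectional curve fit, DMSO negative control.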

[6] = ATG_ERE_CIS: Attagene CIS-FACTORIAL HepG2 Assay for Estrogen Response Element (ERE) (AID 2282940); details: HepG2 ERE cis-reporter, Attagene RNA transcript; actives raise or lower the signal
Procedure, shortened: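 After a 24 h chemical treatment, RNA from reporter-transfected HepG2 cells is reverse-transcribed, PCR-amplified and fluorescently labelled. Fragments separated by capillary electrophoresis give reporter signal; DMSO serves as negative control.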

[7] = ATG_Ets_CIS: Attagene CIS-FACTORIAL HepG2 Assay for human Erythroblast Transformation Specific (ETS) (AID 2282941); details: HepG2 ETS cis-reporter transcription, actives raise or lower the signal
Procedure, shortened: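 RT-PCR/capillary electrophoresis fluorescence read-out of reporter mRNA; HepG2 transient multi-reporter transfection; 24 h compound exposure; gain or loss of signal fitted bidirectionally relative to DMSO.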

[8] = target: Hepatocyte nuclear factor 3-beta (Homo sapiens) (UniProt Q9Y261); assay: ATG_FoxA2_CIS: Attagene CIS-FACTORIAL HepG2 Assay for human Forkhead box A2 (FOXA2) (AID 2282942); details: HepG2 cis-reporter transcription factor activity, 24 h; actives raise or lower the signal
Procedure, shortened: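 Transient MRTU transfection of HepG2 liver cells; 24 h treatment; total RNA → oligo(dT) RT → PCR → FAM primer extension → HpaI cut → CE. Bidirectional fit vs DMSO.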

[9] = ATG_FoxO_CIS: Attagene CIS-FACTORIAL HepG2 Assay for human Forkhead box O (FoxO) (AID 2282943); details: HepG2 Attagene cis-reporter, FoxO element, mRNA; actives raise or lower the signal
Procedure, shortened: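 HepG2 cells transiently transfected with cis-element-driven reporter units report endogenous FoxO activity. After 24 h chemical exposure, reporter mRNA quantified by RT-PCR, fluorescent labeling, HpaI digestion and capillary electrophoresis; bidirectional fit versus DMSO.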

[10] = ATG_GATA_CIS: Attagene CIS-FACTORIAL HepG2 Assay for human GATA Binding Protein (AID 2282944); details: HepG2 GATA cis-element reporter, Attagene multiplex mRNA; actives raise or lower the signal
Procedure, shortened: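 Cells: HepG2, transiently transfected with cis-regulated reporter transcription units. Exposure: 24 h. Detection: RT-PCR plus capillary electrophoresis of FAM-labeled fragments. Analysis: bidirectional, DMSO as baseline.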

[11] = ATG_GLI_CIS: Attagene CIS-FACTORIAL HepG2 Assay for human Zinc Finger Protein GLI1 (AID 2282945); details: HepG2, Attagene cis-factorial reporter mRNA, GLI element; actives raise or lower the signal
Procedure, shortened: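 Transiently transfected HepG2 cells report endogenous transcription factor activity via cis-element-driven reporter units. After 24 h compound exposure, reporter mRNA was measured by RT-PCR with capillary electrophoresis; bidirectional fitting against DMSO baseline.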

[12] = target: Bile acid receptor (Homo sapiens) (UniProt Q96RI1); assay: ATG_IR1_CIS: Attagene CIS-FACTORIAL HepG2 Assay for human Nuclear Receptor Subfamily 1 Group H Member 4 (NR1H4), IR1 submotif (AID 2282946); details: IR1 reporter transcription, actives raise or lower the signal
Procedure, shortened: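 Fluorescence of capillary-separated, HpaI-digested RT-PCR reporter products gave IR1-element mRNA induction in HepG2 cells 24 h after dosing. Endogenous transcription factors drove the cis-regulated reporters; activity was fitted bidirectionally against DMSO.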

[13] = ATG_GRE_CIS: Attagene CIS-FACTORIAL HepG2 Assay for human Glucocorticoid Response Elements (GRE) (AID 2282947); details: HepG2 GRE cis-reporter, Attagene multiplex mRNA; actives raise or lower the signal
Procedure, shortened: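 Read-out: fluorescent reporter-transcript fragments separated by capillary electrophoresis after RT-PCR. Transiently transfected HepG2 cells carrying cis-element-driven reporter units were dosed for 24 h; gain or loss of signal fitted against DMSO control.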

[14] = ATG_ISRE_CIS: Attagene CIS-FACTORIAL HepG2 Assay for human Interferon Regulatory Factor 1 (IRF1) binding to an Interferon-Stimulated Response Element (ISRE) (AID 2282948); details: HepG2 ISRE cis-reporter (Attagene), mRNA transcription readout; actives raise or lower the signal
Procedure, shortened: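 Read-out: fluorescent RT-PCR products resolved by capillary electrophoresis, reporting endogenous transcription factor activity via ISRE-driven reporter mRNA in transfected HepG2 cells dosed for 24 h; gain or loss fitted relative to DMSO.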

[15] = ATG_M_32_CIS: Attagene CIS-FACTORIAL HepG2 Assay for M32 Transcription Factor (Internal Marker) (AID 2282949); details: HepG2 Attagene cis-factorial M32 reporter, mRNA; actives raise or lower the signal;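 further: background control marker of the multiplexed CIS panel rather than a real target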
Procedure, shortened: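 Using DMSO as baseline, bidirectional curve fits were applied to reporter mRNA signals. These came from transiently transfected HepG2 cells exposed for 24 h, with RNA analysed by RT-PCR, FAM primer extension, HpaI digestion and CE.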

[16] = ATG_M_06_CIS: Attagene CIS-FACTORIAL HepG2 Assay for M06 Transcription Factor (Internal Marker) (AID 2282950); details: HepG2 Attagene CIS-FACTORIAL M06 internal marker reporter; actives raise or lower the signal
Procedure, shortened: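 Measured 24 h post-dosing in transiently transfected HepG2 cells, this internal-marker endpoint reports reporter mRNA via RT-PCR with fluorescent primer extension and capillary electrophoresis. DMSO served as negative control and baseline for bidirectional fitting.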

[17] = target: Hypoxia-inducible factor 1-alpha (Homo sapiens) (UniProt Q16665); assay: ATG_HIF1a_CIS: Attagene CIS-FACTORIAL HepG2 Assay for human Hypoxia Inducible Factor 1 (HIF1A) (AID 2282951); details: HepG2 Attagene cis-factorial HIF1a reporter transcription; actives raise or lower the signal
Procedure, shortened: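 Transient MRTU transfection of human HepG2 liver cells, 24 h compound treatment, then total RNA isolation, oligo(dT) reverse transcription, PCR amplification, fluorescent labelling and capillary electrophoresis of reporter fragments. Gain or loss relative to DMSO.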

[18] = target: Hepatocyte nuclear factor 6 (Homo sapiens) (UniProt Q9UBC0); assay: ATG_HNF6_CIS: Attagene CIS-FACTORIAL HepG2 Assay for human Hepatocyte Nuclear Factor 6 (HNF6) (AID 2282952); details: HepG2 Attagene cis-factorial HNF6 reporter transcription; actives raise or lower the signal
Procedure, shortened: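 Readout: fluorescent reporter-transcript fragments resolved by capillary electrophoresis after RT-PCR, reflecting endogenous factor activity in transfected HepG2. Exposure 24 h. Gain or loss of signal fitted bidirectionally against DMSO.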

[19] = target: Heat shock factor protein 1 (Homo sapiens) (UniProt Q00613); assay: ATG_HSE_CIS: Attagene CIS-FACTORIAL HepG2 Assay for human Heat Shock Transcription Factor 1 (HSE) (AID 2282953); details: HepG2 HSE cis-reporter, Attagene RNA transcription; actives raise or lower the signal
Procedure, shortened: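 Reporter mRNA induction in HepG2 is measured 24 h after dosing, using transiently transfected multiplexed cis-regulated reporter units. Signal comes from capillary electrophoresis of labelled RT-PCR products, with DMSO as negative control.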

[20] = ATG_MRE_CIS: Attagene CIS-FACTORIAL HepG2 Assay for human Metal Responsive Element (MRE) (AID 2282954); details: HepG2 MRE cis-reporter transcription, Attagene multiplex; actives raise or lower the signal
Procedure, shortened: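 RT-PCR/capillary electrophoresis readout of reporter mRNA, 24 h post-dosing, in HepG2 cells transfected with multiplexed cis-regulated reporter constructs. Gain or loss of signal fitted bidirectionally against DMSO baseline.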

Measured: outcome

Chain of Transcription factor E2F1 (Homo sapiens) (Q01094 whole entry, looked up): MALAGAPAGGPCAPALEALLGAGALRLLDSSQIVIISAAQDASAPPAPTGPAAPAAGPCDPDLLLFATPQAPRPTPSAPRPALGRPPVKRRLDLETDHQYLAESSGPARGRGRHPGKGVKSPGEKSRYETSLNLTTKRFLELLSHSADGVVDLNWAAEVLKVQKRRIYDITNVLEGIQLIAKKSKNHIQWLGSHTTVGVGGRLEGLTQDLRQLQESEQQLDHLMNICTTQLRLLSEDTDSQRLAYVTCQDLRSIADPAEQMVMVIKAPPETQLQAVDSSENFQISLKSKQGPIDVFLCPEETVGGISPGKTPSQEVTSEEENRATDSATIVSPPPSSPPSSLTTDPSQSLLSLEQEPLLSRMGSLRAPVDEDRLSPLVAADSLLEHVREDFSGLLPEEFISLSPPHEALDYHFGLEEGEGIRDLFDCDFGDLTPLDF
Chain of Hepatocyte nuclear factor 6 (Homo sapiens) (Q9UBC0 whole entry, looked up, the tested form may be a part): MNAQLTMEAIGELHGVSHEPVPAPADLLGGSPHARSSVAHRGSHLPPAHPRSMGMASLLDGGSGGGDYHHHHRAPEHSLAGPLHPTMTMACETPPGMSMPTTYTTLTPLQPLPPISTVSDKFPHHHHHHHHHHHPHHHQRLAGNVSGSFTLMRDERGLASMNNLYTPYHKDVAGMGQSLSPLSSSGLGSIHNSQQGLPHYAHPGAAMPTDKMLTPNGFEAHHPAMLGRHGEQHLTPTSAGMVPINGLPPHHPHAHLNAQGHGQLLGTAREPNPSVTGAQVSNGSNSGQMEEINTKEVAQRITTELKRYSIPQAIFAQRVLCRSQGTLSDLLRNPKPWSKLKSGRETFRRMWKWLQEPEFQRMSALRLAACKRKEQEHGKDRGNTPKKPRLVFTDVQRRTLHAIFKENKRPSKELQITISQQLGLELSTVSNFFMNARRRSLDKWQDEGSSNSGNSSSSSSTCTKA
Chain of Hepatocyte nuclear factor 3-beta (Homo sapiens) (Q9Y261 whole entry, looked up): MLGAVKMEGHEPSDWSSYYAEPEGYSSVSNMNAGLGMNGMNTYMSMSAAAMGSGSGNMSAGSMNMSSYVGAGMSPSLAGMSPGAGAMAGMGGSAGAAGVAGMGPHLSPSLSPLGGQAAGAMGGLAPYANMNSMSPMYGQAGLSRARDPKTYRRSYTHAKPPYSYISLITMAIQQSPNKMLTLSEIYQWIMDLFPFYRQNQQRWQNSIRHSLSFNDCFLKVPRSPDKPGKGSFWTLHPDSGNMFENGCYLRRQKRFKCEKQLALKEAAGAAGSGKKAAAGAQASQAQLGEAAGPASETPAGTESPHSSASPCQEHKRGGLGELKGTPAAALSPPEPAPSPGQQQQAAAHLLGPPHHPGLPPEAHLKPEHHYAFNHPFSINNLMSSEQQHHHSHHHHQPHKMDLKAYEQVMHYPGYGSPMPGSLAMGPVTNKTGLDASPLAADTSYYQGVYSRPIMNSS
Chain of Hypoxia-inducible factor 1-alpha (Homo sapiens) (Q16665 whole entry, looked up, the tested form may be a part): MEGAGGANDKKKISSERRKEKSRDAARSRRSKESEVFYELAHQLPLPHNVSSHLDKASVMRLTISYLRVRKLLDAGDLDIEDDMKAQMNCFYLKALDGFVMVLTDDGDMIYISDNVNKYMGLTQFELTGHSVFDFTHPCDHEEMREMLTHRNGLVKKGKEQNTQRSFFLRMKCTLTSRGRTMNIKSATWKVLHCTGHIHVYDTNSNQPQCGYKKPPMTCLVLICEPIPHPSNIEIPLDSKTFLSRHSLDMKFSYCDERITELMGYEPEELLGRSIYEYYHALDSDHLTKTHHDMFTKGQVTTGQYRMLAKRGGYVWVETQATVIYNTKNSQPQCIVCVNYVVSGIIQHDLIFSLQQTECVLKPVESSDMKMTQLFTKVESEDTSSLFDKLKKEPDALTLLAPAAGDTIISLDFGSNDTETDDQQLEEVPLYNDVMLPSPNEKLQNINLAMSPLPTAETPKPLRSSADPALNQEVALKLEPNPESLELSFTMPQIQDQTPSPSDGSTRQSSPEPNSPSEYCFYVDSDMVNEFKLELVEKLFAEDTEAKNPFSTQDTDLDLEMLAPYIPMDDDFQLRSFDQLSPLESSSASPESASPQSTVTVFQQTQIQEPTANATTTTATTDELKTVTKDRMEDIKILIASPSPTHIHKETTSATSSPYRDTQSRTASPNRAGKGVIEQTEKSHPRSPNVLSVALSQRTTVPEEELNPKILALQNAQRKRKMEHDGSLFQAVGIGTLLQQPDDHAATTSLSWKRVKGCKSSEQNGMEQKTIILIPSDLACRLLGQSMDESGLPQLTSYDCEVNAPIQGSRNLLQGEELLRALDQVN
Chain of Heat shock factor protein 1 (Homo sapiens) (Q00613 whole entry, looked up): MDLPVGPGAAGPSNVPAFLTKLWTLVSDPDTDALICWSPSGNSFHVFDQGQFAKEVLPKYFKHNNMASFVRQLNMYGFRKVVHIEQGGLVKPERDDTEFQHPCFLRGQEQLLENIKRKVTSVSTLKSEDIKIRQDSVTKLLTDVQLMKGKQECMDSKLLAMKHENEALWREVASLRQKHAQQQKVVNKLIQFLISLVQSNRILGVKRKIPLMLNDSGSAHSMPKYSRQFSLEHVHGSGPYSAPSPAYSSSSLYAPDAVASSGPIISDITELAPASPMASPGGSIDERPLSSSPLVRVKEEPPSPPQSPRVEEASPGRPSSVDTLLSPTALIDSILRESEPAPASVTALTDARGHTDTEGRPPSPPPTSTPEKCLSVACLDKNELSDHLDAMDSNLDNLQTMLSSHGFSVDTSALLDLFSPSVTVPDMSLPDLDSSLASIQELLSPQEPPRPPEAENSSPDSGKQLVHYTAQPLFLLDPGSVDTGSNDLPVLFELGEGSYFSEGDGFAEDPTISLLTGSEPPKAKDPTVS
Chain of Bile acid receptor (Homo sapiens) (Q96RI1 whole entry, looked up): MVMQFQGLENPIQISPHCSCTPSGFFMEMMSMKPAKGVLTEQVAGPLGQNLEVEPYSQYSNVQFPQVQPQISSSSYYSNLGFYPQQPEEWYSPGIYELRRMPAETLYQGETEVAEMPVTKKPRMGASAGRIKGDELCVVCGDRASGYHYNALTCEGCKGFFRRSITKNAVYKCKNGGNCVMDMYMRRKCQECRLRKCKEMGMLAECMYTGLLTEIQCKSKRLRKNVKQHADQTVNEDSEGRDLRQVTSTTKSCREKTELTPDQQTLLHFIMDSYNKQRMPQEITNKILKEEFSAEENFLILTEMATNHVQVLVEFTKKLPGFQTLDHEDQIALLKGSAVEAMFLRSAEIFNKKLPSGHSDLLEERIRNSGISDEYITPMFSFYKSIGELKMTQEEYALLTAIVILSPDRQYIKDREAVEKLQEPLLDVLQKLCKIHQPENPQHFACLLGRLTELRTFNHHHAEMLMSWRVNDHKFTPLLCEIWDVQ

Cc1cc(C)c(C=O)c(C)c1
inactive: all assays above

CC12CCC(CC1)C(C)(C)O2
inactive: all assays above

CC(C)(CO)COC(=O)C(C)(C)CO
inactive: all assays above
